# Source: PubChem BioAssay (National Center for Advancing Translational Sciences (NCATS))
# Hsp90 Hop PPI – changes Hsp90-Hop TPR2A binding signal, up or down | hit rate 0.44% among 71,000 | Potency, µM (highest dose often 57 µM) | AlphaScreen TPR2A-His6 binding biotin-Hsp90 C-terminal peptide | AID 595; active means well fitted curve in either direction with a large enough effect; inconclusive means small, poorly fitted or top-dose-only effect, or another doubt
# BRCT inh red – BRCT-phosphoprotein interaction inhibition (red fluorophore); P38398; Potency, µM (highest dose often 76.9 µM), most hits filed as inhibitors; BRCT-phosphopeptide binding, red fluorescence polarization; hit rate 0.03% among 75,000
#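 Rhodamine-labelled pBACH1 10-mer (100 nM) bound to BRCT domain (100 nM) at pH 7.3; compounds incubated 12 min room temperature, polarization read. Free peptide defines full inhibition; unlabelled decapeptide titrated as control.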
# BRCT PPI green – BRCA1 BRCT-phosphoprotein interaction inhibition; P38398; BRCA1 BRCT-phosphopeptide binding, green fluorescence polarization; Potency, µM (top dose mostly 76.9 µM), hits mostly inhibitors; hit rate 0.05% among 75,000; AID 875
#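 Fluorescence polarization: His-tagged BRCT (~35 kDa BRCA1 C-terminus, 250 nM) bound to 100 nM fluorescein-labeled phosphorylated 10-aa BACH1 peptide, pH 7.3 phosphate buffer with DTT and Tween 20. Compounds incubated 12 min at room temperature; inhibition read as lowered polarization.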
# YjeE inh – displaces an ADP probe from E. coli YjeE (TsaE); P0AF67; purified YjeE enzyme, qHTS inhibition assay; Potency, µM; hit rate 0.05% among 71,000; AID 605
#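 Fluorescence polarization of a BODIPY Texas Red–ADP probe (2 uM) bound to purified YjeE (10 uM) was read after 15 min room-temperature incubation with compounds. Loss of polarization marks inhibitors; ADP serves as titrated control.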
# Pol III holo inh – inhibitors of bacterial DNA polymerase III holoenzyme; hit rate 0.25% among 71,000; reconstituted DNA polymerase III holoenzyme replication, biochemical; Potency, µM (highest dose often 57.1 µM)
#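 Reconstituted *E. coli* holoenzyme (0.35 nM Pol III, 1 nM beta, 154 nM SSB, 2 nM primase) was preincubated with compound for 15 min at RT. Synthesis on 1.4 nM ssM13Gori ran 35 min, then was stopped with PicoGreen/EDTA and read as dsDNA fluorescence.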
# IMPase cell inh – membrane-permeable compound that blocks inositol monophosphatase. P97697. CHO-M1 cells, IP1 accumulation, HTRF TR-FRET ratio. inhibition (IP1 accumulation), % at 46.1 µM. 120,000 tested, under 10 active; active means well fitted curve in the direction sought with a large enough effect in the signal ratio, not every such curve was filed as active; inconclusive means small, poorly fitted or top-dose-only effect, or a change in a side signal; inactive means no such curve, though single readings can be large or run the other way; the % refers to the signal ratio;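 further: cells stimulated with carbachol in lithium chloride buffer; higher means more IMPase inhibition seen as more IP1 and lower FRET ratio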
# Target sequence (P97697 whole entry, looked up): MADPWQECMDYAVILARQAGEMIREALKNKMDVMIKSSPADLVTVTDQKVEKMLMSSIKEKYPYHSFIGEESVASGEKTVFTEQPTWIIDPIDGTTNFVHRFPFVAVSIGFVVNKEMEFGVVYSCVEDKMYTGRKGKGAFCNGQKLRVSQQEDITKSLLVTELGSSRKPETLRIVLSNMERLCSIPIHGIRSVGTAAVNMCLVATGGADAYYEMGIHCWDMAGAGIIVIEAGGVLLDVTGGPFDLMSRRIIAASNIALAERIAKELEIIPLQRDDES
#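 Measured: the HTRF emission ratio (665/620 nm) plus the 620 nm donor channel, each fitted to the Hill equation to give AC50. Cells were CHO-M1 given compounds up to 46 uM and a 30 min carbachol stimulation at 37C.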
# Numbers stand for hits; 0 = inactive; ? = inconclusive; - = not tested or not shown; ! = repeats disagree; [ ] = remark or other dose. Shown is part of a subset that was picked to be rich in hits. Unless noted, the call rests on the fitted dose curve; in most records, active means well fitted curve in the direction sought with a large enough effect; inconclusive means small, poorly fitted or top-dose-only effect, or another doubt; inactive means no such curve, though single readings can be large; an effect the other way counts as inactive or inconclusive.
SMILES,Hsp90 Hop PPI,BRCT inh red,BRCT PPI green,YjeE inh,Pol III holo inh,IMPase cell inh
COc1ccc2nc3c(cc2c1)c(NC(=O)c1cccs1)nn3CC(C)C,25.1µM,0,0,0,0,0
Cc1ccc(C(Nc2ccccn2)c2ccc3cccnc3c2O)cc1 (stereo not drawn),-,-,-,-,-,0
CC#C[C@@]1(O)CC[C@@H]2[C@@H]3CCC4=CC(=O)CCC4=C3[C@@H](c3ccc(N(C)C)cc3)C[C@]21C,?,-,-,0,0,-
COc1cc2cc3c4c(cc(OC)c(OC)c4c2cc1OC)CCN3C,?,0,0,0,0,0
O=Nc1c(-c2c(O)[nH]c3ccccc23)[nH]c2ccccc12,12.6µM!,0,0,0,0,0
O=C(Nc1sc2c(c1C(=O)O)CCCC2)c1cccs1,0,0,0,0,0,0
CC(C)Cn1nc(NC(=O)C(C)(C)C)c2cc3ccccc3nc21,-,-,-,-,-,0
CCOC(=O)CCCCC(=O)c1[nH]c(=O)[nH]c1CSCCO,-,-,-,-,-,0
C=CC1=C(C)C2=NC1=CC1=NC(=CC3=NC(=CC4=NC(=C2)C(C)=C4CCC(=O)O)C(CCC(=O)O)=C3C)C(C=C)=C1C.[Zn],5.01µM,31.6µM,?,79.4µM,25.1µM,0
Cc1cc(Nc2ccc(O)cc2)ccc1N,?,0,0,100µM,0,-
COC(=O)[C@H]1[C@@H]2C[C@H]3c4[nH]c5ccccc5c4CCN3C[C@@H]2CC[C@@H]1O,0,-,-,0,0,-
CCOC(=O)c1cnc2c(C)c(Cl)ccc2c1Nc1ccc(N2CCOCC2)cc1,-,-,-,-,-,0
CC1=CC(C#N)(C#N)C(C#N)(C#N)C(c2ccccc2)N1 (stereo not drawn),3.16µM,0,0,50.1µM,0,0
CCC(C)NC(=O)c1ccccc1C(=O)NC(C)CC (stereo not drawn),0,0,0,0,0,0
NC([N-]/N=C/c1ccccn1)=[S]=[Fe].O=S(=O)(O)O,1.26µM,0[15.4 µM],0[15.4 µM],0,0[11.4 µM],-
CO[C@@]12C[C@@H](COC(=O)c3cncc(Br)c3)CN(C)[C@H]1Cc1cn(C)c3cccc2c13,10µM!,0,0,0,0,0
O=C(NCc1cccs1)c1cccnc1C(=O)O,0,0,0,0,0,0
Cc1cc(CCC(=O)O)c(C)cc1CCC(=O)O,-,-,-,-,-,0
O=NC1=C(c2c(O)[nH]c3ccccc23)CCCC1,0,0,0,0,0,0
CCC1(C)NC(=O)N(CC(=O)Nc2sc3c(c2C(=O)OC)CCCCC3)C1=O (stereo not drawn),-,-,-,-,-,0
O=C(Nc1nc(-c2ccccn2)cs1)c1ccc(Cl)s1,7.94µM,0,0,0,0,0
CN1CCN(c2ccc3nc(-c4ccc5nc(-c6ccc(O)cc6)[nH]c5c4)[nH]c3c2)CC1,0[11 µM],0[15.4 µM],0[15.4 µM],0,2µM,-
CC(C)(C(=O)O)c1ccc([C@@H](O)CCCN2CCC(C(O)(c3ccccc3)c3ccccc3)CC2)cc1,0,0,0,0,0,-
CCOC(=O)CCCc1sc(N)nc1-c1[nH]c(=O)[nH]c1C,3.98µM,0,0,0,0,0
Cc1c(N2C(=O)c3ccc4c5c(ccc(c35)C2=O)CC4)c(=O)n(-c2ccccc2)n1C,0,0,0,0,25.1µM,0
SMILES,Hsp90 Hop PPI,BRCT inh red,BRCT PPI green,YjeE inh,Pol III holo inh,IMPase cell inh
CCOC(=O)C1=C(C)NC(C)=C(C(=O)OC)[C@H]1c1cccc(Cl)c1Cl,0,0,0,0,0,0
Cc1cc(C)c(/C=C2/C(=O)Nc3ccccc32)[nH]1,?,0,?,0,0,0
CC(C)C(=O)NC(c1ccco1)c1ccc2cccnc2c1O (stereo not drawn),10µM,0,0,0,0,0
CCC(Cl)CC(Cl)C(Cl)C(Cl)C(Cl)C(C)Cl (stereo not drawn),31.6µM,0,0,0,0,-
COc1cccc(N2CCN(S(=O)(=O)c3ccc4nc(-c5ccccc5)[nH]c4c3)CC2)c1,0,0,0,0,0,0
CCC(C)Nc1ccc(NC(C)CC)cc1 (stereo not drawn),?,0,0,100µM,0,-
Cc1c(N2C(=O)c3ccc(Br)cc3C2=O)c(=O)n(-c2ccccc2)n1C,-,-,-,-,-,0
